Activity calls are given as the source filed them. No rule for the calls is given here.

A short description of this assay: High Content Assay for Compounds that inhibit the Assembly of the Perinucleolar Compartment:Cell Migration SAR. The note with it: PC3M 3D collagen invasion, Hoechst imaging, 5 d. The text has this: The perinucleolar compartment (PNC) is a non-membrane-bound nuclear subdomain that is associated with but structurally distinct from the nucleolus. The PNC is a heritable trait, in which the number of PNCs per cell in daughter cells often mimics that of their mother cells. The PNC is heterogeneous in shape, is stable through interphase, disassembles during mitosis, and reassembles in early G1. The PNC is concentrated with newly synthesized RNA polymerase III (pol III) RNAs (MRP RNA, RNAse P H1 RNA, hY RNAs[hY1, 2, 5], Alu RNA, and SRP [7SL] RNA) and RNA binding proteins (nucleolin, PTB, CUG-BP, KSRP, Raver1, Raver2, and Rod). […] In collaboration between Sui Huang from Northwestern University and the NCGC, a high content assay was developed and screened. The hits were then tested in follow-up assays. High-content tumor cell migration assays in 3-dimensional extracellular matrices are powerful tools for modeling and understanding the biology of this critical step in the process of metastasis. However, most of the available methods are not amenable to the throughput required by studies of comparative pharmacology or small scale screening. For this reason, we worked with BellBrook Labs(R) to test our compounds in their automated high-content tumor cell invasion assays.[35] […]
Consider `N=c1c2c(-c3ccccc3)c(-c3ccccc3)n(Cc3ccccc3)c2ncn1C1CCC(O)CC1` (stereo unspecified), for which the Potency was 3.98 µM (active).

The record behind these values is PubChem BioAssay AID588738 (National Center for Advancing Translational Sciences (NCATS), 2011).
